From PubChem BioAssay (NCI)
Compounds without any hit were thinned out: in the full panel of roughly 83,000, 20% have a hit.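 96-well plates, one dose, 48 hours. Percent growth reported; active if below 10.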 Unmarked numbers belong to inactive results. The source made the active and inactive calls.

What was measured:
Assay in all cases: NCI-60 one-dose screen, 48 h (100 = growth as untreated, 0 = no growth, -100 = all killed)
Settings in all cases: 10 µM unless noted
RPMI-8226 leukemia = system: RPMI-8226 leukemia
OVCAR-8 ovarian = system: OVCAR-8 ovarian
OVCAR-5 ovarian = system: OVCAR-5 ovarian
OVCAR-4 ovarian = system: OVCAR-4 ovarian
SK-OV-3 ovarian = system: SK-OV-3 ovarian
IGROV1 ovarian = system: IGROV1 ovarian
OVCAR-3 ovarian = system: OVCAR-3 ovarian
HS 578T breast = system: HS 578T breast
NCI/ADR-RES ovarian = system: NCI/ADR-RES ovarian
T-47D breast = system: T-47D breast
BT-549 breast = system: BT-549 breast
MDA-MB-435 melanoma = system: MDA-MB-435 melanoma
SW-620 colon = system: SW-620 colon
MCF7 breast = system: MCF7 breast
HCT-116 colon = system: HCT-116 colon
HCC-2998 colon = system: HCC-2998 colon
KM12 colon = system: KM12 colon

Row | SMILES | growth (RPMI-8226 leukemia) | growth (OVCAR-8 ovarian) | growth (OVCAR-5 ovarian) | growth (OVCAR-4 ovarian) | growth (SK-OV-3 ovarian) | growth (IGROV1 ovarian) | growth (OVCAR-3 ovarian) | growth (HS 578T breast) | growth (NCI/ADR-RES ovarian) | growth (T-47D breast) | growth (BT-549 breast) | growth (MDA-MB-435 melanoma) | growth (SW-620 colon) | growth (MCF7 breast) | growth (HCT-116 colon) | growth (HCC-2998 colon) | growth (KM12 colon)
1 | O=C1C(=O)c2c(nc3ccc(Br)cn23)-c2ccccc21 | -47.6% (active) | -90.7% (active) | -76.9% (active) | -95.1% (active) | -97.6% (active) | -51.5% (active) | -51.4% (active) | -52.2% (active) | -31.4% (active) | -59.8% (active) | -86.8% (active) | -94% (active) | -79.6% (active) | -54.1% (active) | -88.9% (active) | -82.5% (active) | -41.5% (active)
2 | Cc1ccc(SC2c3ccc(C)cc3Oc3nc(N)c(C#N)c(N)c32)cc1 (centres undefined) | 12.8% | 95% | 121% | 74.8% | 102% | 25.9% | 55.2% | 96.2% | 92.1% | 16.8% | 78.9% | 91.6% | 64.6% | 5.14% (active) | 81.7% | 103% | 96.8%
3 | C#Cc1ccccc1NC(=O)c1sc2nc3c(cc2c1N)CCCCC3 | 97.4% | 100% | 105% | 103% | 100% | 103% | 105% | 99.6% | 105% | 95% | 96.4% | 95.1% | 102% | 81.5% | 109% | 105% | 102%
4 | COc1cc(-c2nn(-c3ccc(Br)cc3)cc2CO)ccc1O | 84.6% | 94.9% | 101% | 94.7% | 105% | 115% | 103% | 88.9% | 99.3% | 80.3% | 89.6% | 108% | 104% | 92.1% | 92.6% | 104% | 91.7%
5 | CC1(c2ccccc2Cl)NC(=O)NC1=O (centres undefined) | 102% | 102% | 106% | 109% | 97.3% | 106% | 106% | 99.7% | 96.9% | 79.3% | 99% | 105% | 102% | 96.9% | 107% | 92.3% | 109%
6 | Cc1c(O)c(=O)ccn1-c1nc2ccccc2s1 | 96.8% | 85.4% | 98.7% | 97.7% | 99% | 109% | 100% | 95% | 57.1% | 92.4% | 93.4% | 99.7% | 94.9% | 98.6% | 95.8% | 114% | 98.5%
7 | CCN1CCN(c2ccc(NC(=O)Nc3nc4ccc(-c5ccccc5OC)cc4s3)cc2)CC1 | -33% (active) | -52.5% (active) | -11.5% (active) | -76.1% (active) | -12.5% (active) | -71.3% (active) | -90.5% (active) | -23.2% (active) | -67.3% (active) | -45.4% (active) | 31.6% | -85.5% (active) | -70% (active) | -70.8% (active) | -82.3% (active) | -88.1% (active) | -83.5% (active)
8 | COc1ccc(Sc2[nH]c(C(C)=O)c3ccccc23)cc1 | 41.4% | 88% | 94.1% | 71.2% | 19% | 83.6% | 68.3% | 83.9% | 40.8% | 56.5% | 50.1% | -23.4% (active) | 58.6% | 57.5% | 65.3% | 70.2% | 37%
9 | COc1cc(/C=N/Nc2nc(-c3ccc(F)cc3)c(C#N)c(N3CCOCC3)n2)ccc1O | 87.1% | 89.8% | 107% | 89.8% | 102% | 96.7% | 103% | 102% | 102% | 93.6% | 94.3% | 97% | 95% | 93.2% | 96.8% | 117% | 103%
10 | NC(=N\N=C\c1ccccc1O)/C(N)=N/N=C/c1ccccc1O | 61.1% | 81.3% | 96.7% | 6.53% (active) | 92.4% | 97.8% | 63.1% | 68.8% | 83.3% | 64% | 72% | 72.2% | 71.5% | 69.4% | 81.3% | 99.1% | 55.8%
11 | O=C1CC(c2ccc(O)c(O)c2)Oc2cc(O)c([C@@H]3O[C@H](CO)[C@@H](O)[C@H](O)[C@H]3O)c(O)c21 (some centres undefined) | 99.3% | 101% | 98.7% | 101% | 103% | 109% | 104% | 105% | 110% | 95.8% | 102% | 105% | 98.4% | 108% | 93.9% | 108% | 109%
12 | O=C(Nc1nccs1)c1noc2ccccc12 | 90.4% | 94.7% | 103% | 88.4% | 92.2% | 84.1% | 110% | 97% | 106% | 57.5% | 102% | 105% | 98.8% | 63.9% | 93.8% | 105% | 94.3%
13 | Cc1cnc(-c2ccc(-c3ccc(NC(=O)Nc4c(F)cc(F)cc4F)cc3F)c3c2C(=O)NC3)[nH]1 | 22.2% | 39% | 71% | -16.5% (active) | 49.6% | 33% | -34% (active) | -5.61% (active) | 72.4% | 73.6% | 55.8% | 14.2% | 10.1% | 22.1% | 14.2% | 60.5% | 11.7%
14 | O=C1NN(c2ccccc2)C(c2ccc3c(c2)OCO3)N2CCC[C@@H]12 (some centres undefined) | 105% | 96.8% | 108% | 108% | 99% | 89.7% | 100% | 104% | 97.9% | 90.9% | 114% | 105% | 105% | 87.5% | 94.3% | 82.2% | 98.8%
15 | [2H]c1nc(Nc2ncc3cc(C(=O)N(C)C)n(C4CCCC4)c3n2)c([2H])c([2H])c1N1C([2H])([2H])C([2H])([2H])NC([2H])([2H])C1([2H])[2H] | 31% | 73.8% | 40.3% | 93.1% | 57.1% | 65.8% | 97% | 67.1% | 106% | 53.2% | 89.4% | 68.9% | 35.5% | 46.9% | 40.9% | 77.5% | 42.5%
16 | CC(C)Cc1cc(CNC(=O)C2[C@H]3CN(C(=O)c4ccccc4)C[C@@H]23)nn1-c1ccccc1 (some centres undefined) | 84.7% | 77.9% | 97.9% | 104% | 76.8% | 107% | 100% | 97.9% | 93.8% | 74.2% | 96.1% | 108% | 102% | 94.4% | 92% | 101% | 101%
17 | CCCNc1nc(C)[nH]c(=O)c1S | 87.4% | 105% | 113% | 105% | 134% | 102% | 106% | 137% | 109% | 98.6% | 113% | 105% | 121% | 111% | 108% | 112% | 107%
